Holding throughout (conditions): mRNA level, 48 h; actives raise or lower the signal
Read-out in assay [1]: Pro-epidermal growth factor (Homo sapiens) (UniProt P01133)
Kind of assay: LTEA_HepaRG_EGF: Life Technologies and Expression Analysis (LTEA) Assay for Epidermal growth factor (EGF) using HepaRG (AID 2283489). The gist of the method:
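EGF expression changes in human HepaRG cells are scored by bidirectional fitting relative to 0.5% DMSO controls. Chemicals are tested at eight half-log concentrations up to 100 uM for 48 h in serum-free induction medium.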

Read-out in assay [2]: Early growth response protein 1 (EGR1) transcription factor, EGR1 (gene 1958)
Kind of assay: LTEA_HepaRG_EGR1: Life Technologies and Expression Analysis (LTEA) Assay for Early growth response protein 1 (EGR1) transcription factor using HepaRG (AID 2283490). A digest of the protocol: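 HepaRG, 48 h exposure, 8-pt half-log series from 100 uM, 0.5% DMSO vehicle; EGR1 transcript by TaqMan qRT-PCR (Fluidigm array), housekeeping-normalized; bidirectional fit relative to DMSO baseline.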

Read-out in assay [3]: Ezrin (EZR), EZR (gene 7430)
Kind of assay: LTEA_HepaRG_EZR: Life Technologies and Expression Analysis (LTEA) Assay for Ezrin (EZR) using HepaRG (AID 2283491). The gist of the method:
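Differentiated human HepaRG cells, 48 h after plating, were exposed in serum-free induction medium for 48 hours to eight half-log concentrations up to 100 uM in 0.5% DMSO. EZR mRNA was measured by TaqMan qRT-PCR, normalized to ACTB, GAPDH and POLR2A, and fitted bidirectionally against DMSO.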

Read-out in assay [4]: Cytochrome P450 3A7 (Homo sapiens) (UniProt P24462)
Kind of assay: LTEA_HepaRG_CYP3A7: Life Technologies and Expression Analysis (LTEA) Assay for CYP3A7 using HepaRG (AID 2283492). A digest of the protocol:
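Cells were thawed, plated, cultured 48 h, then treated for a further 48 h with chemicals (eight-point half-log series from 100 uM, 0.5% DMSO). RNA was isolated and CYP3A7 expression quantified by qRT-PCR normalised to ACTB, GAPDH and POLR2A.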

Read-out in assay [5]: CYP3A5 (gene 1577)
Kind of assay: LTEA_HepaRG_CYP3A5: Life Technologies and Expression Analysis (LTEA) Assay for CYP3A5 using HepaRG (AID 2283493). The gist of the method: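 Readout was CYP3A5 mRNA by qRT-PCR. HepaRG cultures were exposed for 48 h in serum-free induction medium to chemicals at up to 100 uM, and responses were fitted in both directions relative to DMSO vehicle.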

Read-out in assay [6]: Fatty Acid-Binding Protein 1 (FABP1), FABP1 (gene 2168)
Kind of assay: LTEA_HepaRG_FABP1: Life Technologies and Expression Analysis (LTEA) Assay for Fatty Acid-Binding Protein 1 (FABP1) using HepaRG (AID 2283494). A digest of the protocol:
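qRT-PCR readout of FABP1 transcript (normalized to three housekeeping genes) after 48 h chemical exposure of HepaRG cells; eight concentrations, half-log steps, max 100 uM, 0.5% DMSO vehicle; gain or loss fitted relative to DMSO baseline.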

Read-out in assay [7]: Cytochrome P450 4A22 (Homo sapiens) (UniProt Q5TCH4)
Kind of assay: LTEA_HepaRG_CYP4A22: Life Technologies and Expression Analysis (LTEA) Assay for Cytochrome P450 4A22 (CYP4A22) using HepaRG (AID 2283495). The gist of the method:
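Cryopreserved HepaRG cells, plated and cultured 48 h, then switched to serum-free induction medium and treated 48 h (duplicates, up to 100 uM, half-log steps, 0.5% DMSO). Expression change of CYP4A22 was fitted bidirectionally against vehicle.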

Read-out in assay [8]: Cytochrome P450 7A1 (Homo sapiens) (UniProt P22680)
Kind of assay: LTEA_HepaRG_CYP7A1: Life Technologies and Expression Analysis (LTEA) Assay for Cytochrome P450 7A1 (CYP7A1) using HepaRG (AID 2283496). A digest of the protocol: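 Using 0.5% DMSO as vehicle and baseline, chemicals were tested in duplicate over an 8-point range from 100 uM on HepaRG cells for 48 h; qRT-PCR signals were normalised to ACTB, GAPDH and POLR2A.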

Read-out in assay [9]: Glutathione S-Transferase (GSTA2), GSTA2 (gene 2939)
Kind of assay: LTEA_HepaRG_GSTA2: Life Technologies and Expression Analysis (LTEA) Assay for Glutathione S-Transferase (GSTA2) using HepaRG (AID 2283497). The gist of the method:
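qRT-PCR readout of GSTA2 transcript, normalized to three housekeeping genes, fitted bidirectionally against 0.5% DMSO baseline. Differentiated HepaRG cells received compound for 48 h at 8 concentrations (top 100 uM, half-log steps).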

Read-out in assay [10]: Glutamate-cysteine ligase catalytic (GCLC), GCLC (gene 2729)
Kind of assay: LTEA_HepaRG_GCLC: Life Technologies and Expression Analysis (LTEA) Assay for Glutamate-cysteine ligase catalytic (GCLC) using HepaRG (AID 2283498). A digest of the protocol:
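HepaRG, 48 h exposure, 8-pt half-log series from 100 uM, 0.5% DMSO vehicle; TaqMan qRT-PCR for GCLC mRNA, housekeeping-normalized; bidirectional curve fit vs DMSO baseline.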

15 molecules from PubChem BioAssay (EPA / NIEHS) can be followed below.

Activity calls are given as the source filed them. Rule for the calls: active = hit-call score of the fitted dose curve at least 0.9, where 1 is the maximum; inactive = score below 0.9.

Sequence of Cytochrome P450 3A7 (Homo sapiens) (P24462 whole entry, looked up): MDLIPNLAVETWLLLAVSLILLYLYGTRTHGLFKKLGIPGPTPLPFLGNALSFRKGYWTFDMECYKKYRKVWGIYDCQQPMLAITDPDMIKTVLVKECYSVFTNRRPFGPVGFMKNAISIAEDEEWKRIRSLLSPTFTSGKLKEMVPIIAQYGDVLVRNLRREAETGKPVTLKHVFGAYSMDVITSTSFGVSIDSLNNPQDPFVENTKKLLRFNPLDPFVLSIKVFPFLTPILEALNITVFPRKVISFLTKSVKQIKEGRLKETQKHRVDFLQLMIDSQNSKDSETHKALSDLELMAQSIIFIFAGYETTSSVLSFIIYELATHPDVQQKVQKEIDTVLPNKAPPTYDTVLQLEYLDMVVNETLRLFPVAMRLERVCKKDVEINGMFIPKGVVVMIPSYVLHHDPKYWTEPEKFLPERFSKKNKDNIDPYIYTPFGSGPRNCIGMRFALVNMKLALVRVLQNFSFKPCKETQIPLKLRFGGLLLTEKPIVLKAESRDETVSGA

`CC(C)CCCCCCOC(=O)CCCCC(=O)OCCCCCCC(C)C`: the molecule was called inactive in [1], in assay [2], in assay [3], in assay [4], in [5] and in assay [6]. In addition, the result in assay [7], in assay [8], in assay [9] and in [10] was inactive.
On to `CC(O)CO` (configuration not stated), for which the call in assay [1], in assay [2], in assay [3], in assay [4], in assay [5] and in assay [6] was inactive. The molecule was classed as inactive in assay [7], in [8], in [9] and in [10].
`OCCC(F)(F)C(F)(F)C(F)(F)C(F)(F)C(F)(F)C(F)(F)C(F)(F)C(F)(F)F`: the molecule was classed as inactive in assay [1], in assay [2], in [3], in assay [4], in assay [5] and in assay [6]. For the same molecule, the molecule was called inactive in assay [7], in assay [9] and in assay [10].
Usually AC50 stands for the concentration giving half of the maximal activity seen. Take `Oc1cc2ccccc2c2ccccc12`: the molecule was called inactive in [1], in [2], in assay [3], in [4], in [5] and in [6]. Besides, the result in assay [7], in [9] and in assay [10] was inactive. Further, the AC50 in assay [8] is 3.01 µM (active).
Take `CCCCOCCO`: the result in assay [1], in assay [2], in [3], in assay [4], in assay [5] and in [6] was inactive. Further, the call in assay [7], in assay [8], in assay [9] and in assay [10] was inactive.
For the molecule `CC(=O)CC(C)(C)O`, the molecule was called inactive in [1], in [2], in [3], in [4], in assay [5] and in [6]. In addition, the outcome in [7], in assay [8], in assay [9] and in assay [10] was inactive.
Take `CC(C)(C)CC(C)(C)c1ccc(O)c(-n2nc3ccccc3n2)c1`: the AC50 in assay [1], in [6] and in assay [7] was 50 µM (active) throughout. In addition, the molecule was called inactive in [2], in [3], in [4], in assay [5], in assay [9] and in assay [10].
On to `CCOC(=O)CC(O)(CC(=O)OCC)C(=O)OCC`, for which the result in assay [1], in assay [2], in assay [3], in [4], in assay [5] and in assay [6] was inactive. The molecule was classed as inactive in assay [7], in assay [8], in assay [9] and in [10].
In the case of `CC(=O)NC1(c2cccc(F)c2)CCN(CC[C@@]2(c3ccc(Cl)c(Cl)c3)CN(c3ccccc3)C(=O)CO2)CC1`, the outcome in [1], in [6] and in assay [10] was inactive. In addition, the AC50 in assay [2] was 72.4 µM (active); in assay [3], 41.5 µM (active); in assay [4], 4.05 µM (active); in [5], 75 µM (active); in assay [7] it was 3.17 µM (active); in assay [8] it was 38 µM (active). Besides, the AC50 in assay [9] was 65.1 µM (active).
With `CCCOc1sc(C(=O)N2CCC(c3cc(CN)ccc3F)CC2)c(C)c1Br`, the molecule was classed as inactive in [1], in assay [2], in [3], in assay [4], in assay [5] and in assay [6]. The outcome in [7], in assay [8], in [9] and in assay [10] was inactive.
Turning to `CCCCCCCCOC(=O)CCCCCCCCC(=O)OCCCCCCCC`, the result in assay [1], in assay [2], in assay [3], in [4], in assay [5] and in assay [6] was inactive. Besides, the outcome in [7], in [8], in assay [9] and in assay [10] was inactive.
Consider `c1ccc2c(c1)Cc1ccccc1-2`, for which the result in assay [1], in [2], in [3], in [4], in assay [5] and in assay [6] was inactive. Moreover, the outcome in assay [7], in assay [8], in assay [9] and in [10] was inactive.
With `CN(C)C=O`, the molecule was called inactive in [1], in [2], in assay [3], in assay [4], in [5] and in assay [6]. Besides, the call in assay [7], in assay [8], in assay [9] and in [10] was inactive.
Turning to `CCCCC(CC)COC(=O)CCCCC(=O)OCc1ccccc1` (configuration not stated), the call in assay [1], in [2], in [3], in assay [4], in assay [5] and in assay [6] was inactive. The molecule was called inactive in assay [7], in assay [8], in assay [9] and in [10].
Take `OC1CCCCC1`: the call in assay [1], in assay [2], in assay [3], in assay [4], in assay [5] and in [6] was inactive. Also, the call in assay [7], in assay [9] and in assay [10] was inactive.
